The source of these data is PubChem BioAssay AID652231 (Johns Hopkins Ion Channel Center, 2013).

Out of some 2,300 compounds screened, about 55 (2%) were called active.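 How the source made its calls: active means duplicate-averaged calcium signal over 20% of the ionomycin maximum, relative to buffer baseline; inactive means the rest.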 The list comes from a sample in which actives are over-represented; it also holds similar structures and randomly drawn compounds.

The nature of the test: calcium mobilization in TMEM16A/YFP HEK293 cells, confirmation, counter-screen for TMEM16A inhibitor project (AID 652231).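 On calcium response (% of ionomycin): each well's signal is peak minus trough fluorescence divided by its pre-addition baseline; 0% = buffer wells and 100% = ionomycin wells.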 To be noted: TMEM16A/YFP HEK293, Fluo4 calcium mobilization, at 10 µM; hits give high values.
Take `Cc1nc(SCC(=O)N2CCc3ccccc3C2)c2c(C)c(C)sc2n1`: the calcium response (% of ionomycin) result is “inactive”.

For the molecule `Cc1[nH]n(-c2cccc(Cl)c2)c(=O)c1-c1ccc(Cl)cc1`, the calcium response (% of ionomycin) result is “inactive”.

As for `S=C(NCc1cccs1)Nc1ccc(Cl)cc1`, the calcium response (% of ionomycin) entry was “inactive”.

On to `O=C(O)c1ccc(NC(=O)C2CCCCC2)cc1`, for which the calcium response (% of ionomycin) result is “inactive”.

For the molecule `CCCC(=O)Nc1ccccc1N1CCN(C(=O)c2ccccc2)CC1`, the calcium response (% of ionomycin) entry is “inactive”.

Turning to `S=C(NCc1ccc(Cl)cc1)NC12CC3CC(CC(C3)C1)C2`, the calcium response (% of ionomycin) result was “inactive”.

For the molecule `O=C1NC(=O)C2C1C(c1ccc([N+](=O)[O-])cc1)=NN2Cc1ccccc1` (centres undefined), the calcium response (% of ionomycin) result is “inactive”.

Take `COc1ccc(CN(C)C(=O)CC(c2ccccc2)c2ccccc2)cc1`: the calcium response (% of ionomycin) entry was “inactive”.

In the case of `O=C(COC(=O)CCc1c[nH]c(=O)[nH]1)Nc1ccccc1Cl`, the calcium response (% of ionomycin) result was “inactive”.

For the molecule `CN(C)c1cc[n+](Cc2ccccc2)cc1`, the calcium response (% of ionomycin) entry is “inactive”.

`Cc1nc(C)c(-c2csc(NCCc3ccccc3)n2)s1`: the calcium response (% of ionomycin) result was “inactive”.

Regarding `O=C(Nc1ccccc1)c1ccccc1NC(=O)C(F)(F)F`, the calcium response (% of ionomycin) result is “inactive”.

For the molecule `Cc1ccc(C)c(N2CCN(C(=O)CCCCn3c(=O)[nH]c4ccccc4c3=O)CC2)c1`, the calcium response (% of ionomycin) entry is “inactive”.

Regarding `CC(C)CNC(=S)NNC(=O)c1nn(C)cc1Cl`, the calcium response (% of ionomycin) entry is “inactive”.

On to `CCOC(=O)C1=C(CN2CCc3ccccc32)NC(=O)NC1c1cccc([N+](=O)[O-])c1` (centres undefined), for which the calcium response (% of ionomycin) entry is “inactive”.

As to `Cc1ccc(F)cc1NC(=O)Cc1nn(C)c(=O)c2ccccc12`, the calcium response (% of ionomycin) entry was “inactive”.

With `Cc1cccc(-n2c(SCC(N)=O)nc3c(c2=O)C2(CCCCC2)Cc2ccccc2-3)c1`, the calcium response (% of ionomycin) result was “inactive”.

With `CCOC(=O)C(Sc1ncc(C#N)c(N)n1)C(C)C` (centres undefined), the calcium response (% of ionomycin) entry was “inactive”.

For the molecule `CCCCNC(=O)CSc1nc2n[nH]c(C)c2c(=N)n1-c1cccc(Cl)c1C`, the calcium response (% of ionomycin) entry was “inactive”.

`Cn1c(=O)n(C)c2cc(S(=O)(=O)N3CCCc4ccccc43)ccc21`: the calcium response (% of ionomycin) entry is “inactive”.

In the case of `CN(Cc1cccnc1)C(=O)c1cc(COc2ccc3ncccc3c2)on1`, the calcium response (% of ionomycin) result is “inactive”.

Turning to `CN1c2ccc(C=O)c3c(C=O)ccc(c23)N(C)C1(C)C`, the calcium response (% of ionomycin) is 64.5% (active).

`CC(NC(=O)c1ccco1)C(=O)Nc1nc(-c2ccccn2)cs1` (centres undefined): the calcium response (% of ionomycin) entry was “inactive”.

For the molecule `Cc1ccc(-c2noc(CSc3nnnn3-c3ccccc3)n2)cc1`, the calcium response (% of ionomycin) result was “inactive”.

As for `CSc1nsc(NC(=O)Nc2ccccc2)n1`, the calcium response (% of ionomycin) entry was “inactive”.

Regarding `N#Cc1nc(COc2ccc(-c3ccccc3)cc2)oc1NCc1cccnc1`, the calcium response (% of ionomycin) result was “inactive”.

With `O=C(CSCc1ccc(Cl)cc1)N1CCN(Cc2ccc3c(c2)OCO3)CC1`, the calcium response (% of ionomycin) result was “inactive”.

On to `COc1ccc(C(=O)NC2CCCc3c2cnn3-c2cccc(C)c2C)c(OC)n1` (centres undefined), for which the calcium response (% of ionomycin) entry is “inactive”.

As for `O=C(Nc1cccc(S(=O)(=O)Nc2ccc(Cl)cc2)c1)c1ccc2c(c1)OCCO2`, the calcium response (% of ionomycin) entry is “inactive”.

In the case of `Cc1ccc(NC(=O)C(C)c2cccc(C(=O)c3ccccc3)c2)cc1` (centres undefined), the calcium response (% of ionomycin) was 20.5% (active).

For the molecule `CC(=O)c1cc(CN2CCC(C(=O)Nc3cccc(-c4cscn4)c3)CC2)cs1`, the calcium response (% of ionomycin) result was “inactive”.

For the molecule `CCN(CC)S(=O)(=O)c1ccc(N(C)Cc2ccc(C(F)(F)F)cc2)nc1`, the calcium response (% of ionomycin) entry was “inactive”.

Consider `COc1ccc2[nH]cc(/C=C(/C#N)S(=O)(=O)c3ccccc3)c2c1`, for which the calcium response (% of ionomycin) entry was “inactive”.

As for `Fc1ccc(CSc2nnc(-c3cc4c(s3)-c3ccccc3CC4)o2)cc1`, the calcium response (% of ionomycin) result is “inactive”.
